# Screening data: PubChem BioAssay, National Center for Advancing Translational Sciences (NCATS)
# HPGD block: HPGD (human) dehydrogenase inhibition; purified HPGD, NADH fluorescence kinetic, PGE2 substrate; Potency, µM, for inactives: at the top dose activity change, negative = inhibition, hits mostly inhibitors; 4.3% of 150,000 active; active means well fitted inhibition curve with a large enough effect, not every such curve was filed as active; inconclusive means small, poorly fitted or top-dose-only effect, or another doubt; inactive means no such curve, though single readings can be large or run the other way
#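 NADH formation kinetics: reaction with 30 uM PGE2 and 1 mM NAD+ (final), 20 nM enzyme, Tris-HCl pH 8 with Tween 20, after 15 min compound preincubation at room temperature. Fluorescence change, last versus first of five reads.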
# Tau FP inhib: blocks human tau fibril formation measured by polarization; Potency, µM (highest dose often 57.7 µM), for inactives: at the top dose activity, negative = inhibition, usual class: inhibitors; AID 1468; P10636; K18 P301L tau heparin fibrillization, Alexa594 FP, 6 h; 0.39% of 280,000 active; further: nearly all actives have a fitted effect of over 55% in size
# Target sequence (P10636 561-689 P618L limits assumed): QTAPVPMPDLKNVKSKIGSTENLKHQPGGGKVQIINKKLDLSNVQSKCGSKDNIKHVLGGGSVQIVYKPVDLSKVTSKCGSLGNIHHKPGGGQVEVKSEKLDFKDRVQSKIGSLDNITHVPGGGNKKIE
#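 K18 P301L tau (15 uM unlabeled/0.24 uM Alexa 594-labeled, final) + compound + heparin 20 uM final; 100 mM NaOAc pH 7; 6 hr 37 C; ThT 30 uM final added, 1 hr RT; FP ex 555/em 632 nm.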
# ALDH1A1 block: inhibitors of human aldehyde dehydrogenase 1A1. 7.3% of 220,000 active. Purified ALDH1A1, NADH fluorescence, propionaldehyde substrate. AID 1030. Potency, µM (titrated, usually from 75.3 µM), without a hit: at the highest dose activity, negative = inhibition, most hits filed as inhibitors; active means well fitted inhibition curve with a large enough effect, not every such curve was filed as active; inconclusive means small, poorly fitted or top-dose-only effect, or another doubt; inactive means no such curve, though single readings can be large or run the other way;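 further: plate controls were no enzyme wells and a reference inhibitor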
# Target sequence (P00352 whole entry, looked up): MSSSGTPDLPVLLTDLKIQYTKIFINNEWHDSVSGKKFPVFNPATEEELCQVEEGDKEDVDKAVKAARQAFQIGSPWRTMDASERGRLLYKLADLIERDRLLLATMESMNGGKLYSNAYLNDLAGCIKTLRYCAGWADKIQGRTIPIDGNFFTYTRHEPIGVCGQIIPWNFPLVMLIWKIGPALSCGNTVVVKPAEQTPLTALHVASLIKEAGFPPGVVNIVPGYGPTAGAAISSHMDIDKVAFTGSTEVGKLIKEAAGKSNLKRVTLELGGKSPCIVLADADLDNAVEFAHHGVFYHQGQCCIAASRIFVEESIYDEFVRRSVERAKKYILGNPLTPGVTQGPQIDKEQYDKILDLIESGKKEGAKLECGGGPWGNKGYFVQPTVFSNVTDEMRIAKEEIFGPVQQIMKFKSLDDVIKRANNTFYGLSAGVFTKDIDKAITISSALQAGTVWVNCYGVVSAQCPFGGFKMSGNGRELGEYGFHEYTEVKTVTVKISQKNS
# JMJD2E inh: JMJD2E (human) inhibition | B2RXH2 | JMJD2E catalytic domain, FDH-coupled NADH fluorescence (FDH is formaldehyde dehydrogenase) | Potency, µM (top dose mostly 57.1 µM), for inactives: top-dose activity change, negative = inhibition, hits mostly inhibitors | 1.6% of 230,000 active; active means well fitted inhibition curve with a large enough effect, not every such curve was filed as active; inconclusive means small, poorly fitted or top-dose-only effect, or another doubt; inactive means no such curve, though single readings can be large or run the other way;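 further: 0% = wells with enzyme and -100% = buffer wells without enzyme; nearly all actives have a fitted effect of over 50% in size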
# Tau ThT inhib: blocks human tau fibril formation measured by thioflavin T. P10636. recombinant tau K18 P301L, heparin-induced fibrillization, ThT fluorescence. Potency, µM (top dose mostly 57.4 µM), for the others: top-dose activity, negative = inhibition, hits mostly inhibitors. 2.1% of 270,000 active; further: nearly all actives have a fitted effect of over 55% in size
#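 Tau K18 P301L fragment (15 uM unlabeled plus 0.24 uM Alexa 594-labeled) in 100 mM sodium acetate pH 7 with compound, fibrillization induced by 20 uM heparin for 6 hr at 37 C. Thioflavin T (30 uM) added, fluorescence read after 1 hr (ex 450, em 510 nm).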
# Tau fluor counter: counter-screen for tau fibril formation inhibitors; tau K18 P301L Alexa594 fluorescence, heparin fibrillization; Potency, µM (titrated, usually from 57.7 µM), for inactives: at the top dose activity change, negative = decrease; 0.93% of 280,000 active; further: nearly all actives have a fitted effect of over 55% in size
#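 Human tau K18 P301L (15 uM unlabeled, 0.24 uM Alexa 594-labeled) in 100 mM sodium acetate pH 7 with 20 uM heparin, 6 hr at 37 C. ThT 30 uM added, 1 hr ambient; Alexa 594 FP and total fluorescence read at 555/632 nm.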
# Numbers without * were called inactive; ? = inconclusive; . = not tested or not shown; ! = not active in a repeat; [ ] = another dose, or the depositor's remark. An excerpt weighted towards active compounds, which were near 9.9% of everything screened. Unless noted, the call rests on the fitted dose curve; in most records, active means well fitted curve in the direction sought with a large enough effect; inconclusive means small, poorly fitted or top-dose-only effect, or another doubt; inactive means no such curve, though single readings can be large; an effect the other way counts as inactive or inconclusive. Unless noted, on the % scale 0 is the no-effect control and ±100 the full control effect; potency means the concentration at half of the fitted maximal effect.
SMILES,HPGD block,Tau FP inhib,ALDH1A1 block,JMJD2E inh,Tau ThT inhib,Tau fluor counter
Oc1ccccc1N=Nc1nc(-c2ccccc2)c(-c2ccccc2)[nH]1,-21%,-5%,-5%,-27%,4.5µM*,11µM*[quencher]
O=C(Nc1ccc(Cl)cc1)c1cc2c(-c3ccccc3)nn(-c3ccccc3)c2s1,.,25µM*,.,.,11%,-27%
O=C(CSc1ncn[nH]1)NC1CC2CCC1C2 (centres undefined),16µM*,10%,?,-6%,-3%,3%
O=C(c1ccncc1)N1CCN(C(=O)c2ccco2)CC1,-15%,-8%,-3%,4%,-4%,-1%
CCCN(Cc1cc2ccc(C)cc2[nH]c1=O)S(=O)(=O)c1ccccc1,-10%,-3%,?,?,-19%,-27%
CCOc1ccc(NC(=O)NCCN2CCN(c3cc(Cl)ccc3C)CC2)cc1,.,?,.,.,?,14µM*[quencher]
CCC1CO/C(=C(\C(Cl)=C(Cl)Cl)[N+](=O)[O-])N1 (centres undefined),.,?,-7%,-3%,35µM*,-19%
Cn1cnnc1SCC(=O)c1cc2ccccc2o1,.,3%,?,4%,-13%,5%
Cc1cc(OCCCC(=O)N2CCCCC2)cc(C)c1Cl,7.9µM*,10%,?,-1%,?,-6%
O=C(O)c1ccccc1-c1oc2cc(O)ccc2c(=O)c1Oc1ccccc1,?,-3%,20µM*,?,-10%,-15%
O=C(NNc1nc(-c2ccc(Cl)cc2)cs1)c1ccco1,-12%,-14%,7%,11%,?,?
Cc1ccc(S(=O)(=O)N2CCN(C(=O)N3CCOCC3)C2C(C)C)cc1 (centres undefined),-1%,-1%,-2%,-4%,-1%,1%
Cc1ccnc(NS(=O)(=O)c2ccc(NC(=O)c3ccc(S(=O)(=O)N4CCCC4)cc3)cc2)n1,.,-2%,?,-2%,-7%,-7%
Cc1ccc(S(=O)(=O)NC(=S)NC2CCCCC2)cc1,.,-7%,35µM*,-6%,-7%,-9%
O=C(NCCc1ccccc1)C1c2ccccc2C(=O)N1Cc1cccs1 (centres undefined),.,1%,13µM*,0%,-6%,-8%
O=[N+]([O-])c1cc2c(cc1/C=N/n1c(-c3ccccn3)n[nH]c1=S)OCO2,?,-7%,28µM*,-11%,?,-10%
CCOc1ccc(N(CCCCO)C(=S)NC(=O)c2ccc(C)c(Br)c2)cc1,.,5%,22µM*,-12%,?,-20%
CCN(c1ccccc1)S(=O)(=O)c1nnc(NC(=O)c2cccs2)s1,.,?,.,.,2.2µM*,-13%
O=C(Nc1ccccc1N1CCCCC1)c1ccc(Cl)c([N+](=O)[O-])c1,.,5%,-3%,3%,-14%,-30%
CCNC(=S)NNC(=O)CCn1cc(C)cn1,-2%,5%,7%,5%,5%,8%
COc1cc(-c2nc(S(=O)(=O)c3ccc(Cl)cc3)c(N3CCOCC3)o2)cc(OC)c1OC,-11%,4%,1µM*,-10%,-11%,1%
Cc1cc(Nc2ccccc2C)n2nc(Cc3ccc(Cl)cc3)nc2n1,.,6%,.,.,-12%,-6%
CC(C)(C)NC(=O)CSc1nnc(C2CC2)n1-c1ccccc1,.,-6%,-4%,0%,-4%,-4%
O=C(/C=C/c1ccco1)Nc1ccc(CN2CCOCC2)cc1,.,0%,?,-9%,-11%,-8%
c1ccc2c(c1)Cn1nnnc1-2,-17%,3%,7%,0%,6%,1%
SMILES,HPGD block,Tau FP inhib,ALDH1A1 block,JMJD2E inh,Tau ThT inhib,Tau fluor counter
Cc1cc(C)n2nc(SCC(=O)Nc3ccccc3)nc2n1,.,0%,1%,-2%,-1%,2%
O=C(CSCc1ccc(Cl)cc1)NCc1ccccn1,-12%,0%,?,-7%,-8%,2%
C/C(=N\NC(=O)c1cccc(N/N=C(\C)c2ccncc2)c1)c1ccncc1,.,-1%,?,6%,?,-19%
CCOCCCNC(=O)c1ccccc1SCC,?,-6%,-5%,-9%,-1%,2%
O=c1c(-c2cccc([N+](=O)[O-])c2)[n+]([O-])c2ccccc2n1O,.,3%,.,22µM*,-7%,-3%
CCOc1cc(C2C(C(=O)OC)=C(C)NC3=C2C(=O)c2ccccc23)c(Br)cc1OC (centres undefined),.,0%,.,.,?,16µM*[quencher]
COc1cc2[nH]c3c(Cl)ncnc3c2cc1OC,-13%,1%,?,0%,?,-16%
O=C(NCCCN1CCN(CCCNC(=O)c2ccc3c(c2)OCO3)CC1)c1ccc2c(c1)OCO2,-18%,3%,?,-25%,1%,2%
COc1cc(OC)c(NC(=O)c2cc3c(=O)oc4ccc(C)cc4c3s2)cc1Cl,.,-3%,.,.,2%,-5%
COc1ccc2nc3ccccc3nc2c1N,.,?,.,?,10µM*,?
Cc1ncc([N+](=O)[O-])n1CCO,-21%,-3%,7.9µM*!,-7%,-8%,-15%
CC(C)N1C(=O)CSC1c1ccc(Br)cc1 (centres undefined),.,-1%,-5%,4%,-5%,3%
C/C(N)=C(/C#N)C(=O)COC(=O)c1ccc(C)c(S(=O)(=O)N2CCCCC2)c1,13µM*,-12%,?,6%,1%,-28%
CCSc1ncc(/C=N/Nc2ccccc2)n1C,-14%,?,?,2%,4.5µM*,?
Cn1c2c(c(=O)n(C)c1=O)C(C(F)(F)F)(C(F)(F)F)N=C(CCC1CCCCC1)N2,-3%,-1%,-5%,2%,-18%,?
O=C(C1CC(c2ccc(F)cc2)=NO1)N1CCCCC1 (centres undefined),-15%,5%,1%,5%,-4%,2%
COc1ccc(OC)c(/C=N/NC(=O)c2cc3c(OC)cc(OC)cc3[nH]2)c1,.,?,.,?,5µM*,8.9µM*[quencher]
CC(Oc1ccccc1)C(=O)Nc1c(C(=O)Nc2cccc(F)c2)oc2ccccc12 (centres undefined),.,10µM*,.,.,10%,?
O=C(Nc1ccc(F)c(Cl)c1)N1CCN2CCCCC2C1 (centres undefined),.,2%,.,.,6%,1%
CCc1cccc(C)c1NC(=O)C1CCN(S(=O)(=O)c2c(C)noc2/C=C/c2c(C)cc(C)cc2C)CC1,.,-4%,.,.,15%,8%
Cc1ccc(NC(=O)CCNS(=O)(=O)c2cccc3nonc23)cc1,-1%,5%,?,-3%,8%,3%
